# Assay results reported in paper PMC7862700, “An all-to-all approach to the identification of sequence-specific readers for epigenetic DNA modifications on cytosine”.
# Key:
# Test in all cases: DAPPL (digital affinity profiling via proximity ligation, sequencing); 10 mM Tris-HCl pH 7.5, 50 mM NaCl, 1 mM DTT, 4% glycerol, room temperature, 30 min; GST-TFs on glutathione beads, 16-mer random dsDNA library, 0.1% formaldehyde crosslink after washing; high values mean tight binding
# FLI1 = target: T1, FLI1 (Homo sapiens, UniProt Q01543 1-452); conditions: protein: recombinant; tags: N-terminal GST; dsDNA, one strand shown
# T1 sequence: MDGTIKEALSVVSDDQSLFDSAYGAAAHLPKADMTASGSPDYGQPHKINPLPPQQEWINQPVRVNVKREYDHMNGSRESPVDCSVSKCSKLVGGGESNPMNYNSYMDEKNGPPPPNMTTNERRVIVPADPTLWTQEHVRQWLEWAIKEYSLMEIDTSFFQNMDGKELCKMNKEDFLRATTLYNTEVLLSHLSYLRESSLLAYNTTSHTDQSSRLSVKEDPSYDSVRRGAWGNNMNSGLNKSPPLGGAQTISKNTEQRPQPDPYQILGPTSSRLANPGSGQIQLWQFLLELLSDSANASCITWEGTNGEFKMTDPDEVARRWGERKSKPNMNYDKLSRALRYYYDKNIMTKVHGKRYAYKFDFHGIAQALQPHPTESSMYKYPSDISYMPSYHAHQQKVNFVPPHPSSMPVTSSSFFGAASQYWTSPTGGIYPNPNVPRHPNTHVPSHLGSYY
# In short: (§1)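 Human transcription factors carrying a GST fusion were produced in yeast, bound to glutathione beads, tagged with DNA barcodes and pooled together with a tag-only sample. Each pool was held with 200 nmole of a random double-stranded 16-mer DNA library in Tris/NaCl/DTT/glycerol buffer for 30 min at room temperature, then washed, crosslinked in 0.1% formaldehyde, proximity-ligated with BsaI/T4 ligase (1 h, 37 °C), PCR-amplified and sequenced on an Illumina NextSeq500. Binding signal is the read frequency of each hexamer for a given factor divided by its frequency in the tag-only sample.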
# ELK1 = target: T2, ELK1 (Homo sapiens, UniProt P19419 1-428); conditions: protein: recombinant; tags: N-terminal GST; dsDNA, one strand shown
# T2 sequence: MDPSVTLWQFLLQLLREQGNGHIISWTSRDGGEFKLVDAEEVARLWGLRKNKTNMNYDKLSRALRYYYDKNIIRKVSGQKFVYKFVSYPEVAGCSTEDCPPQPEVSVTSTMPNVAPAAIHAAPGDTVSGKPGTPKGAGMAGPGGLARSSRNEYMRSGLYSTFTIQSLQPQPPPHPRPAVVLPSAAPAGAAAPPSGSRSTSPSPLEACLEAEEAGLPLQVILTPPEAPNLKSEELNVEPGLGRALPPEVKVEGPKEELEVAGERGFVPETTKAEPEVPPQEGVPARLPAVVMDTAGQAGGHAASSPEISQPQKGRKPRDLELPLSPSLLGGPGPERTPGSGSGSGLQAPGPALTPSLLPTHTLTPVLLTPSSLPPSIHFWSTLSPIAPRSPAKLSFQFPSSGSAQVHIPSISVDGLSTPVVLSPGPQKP
# In short: as §1
# GABPA = target: T3, GABPA (Homo sapiens, UniProt Q06546 1-454); conditions: protein: recombinant; tags: N-terminal GST; dsDNA, one strand shown
# T3 sequence: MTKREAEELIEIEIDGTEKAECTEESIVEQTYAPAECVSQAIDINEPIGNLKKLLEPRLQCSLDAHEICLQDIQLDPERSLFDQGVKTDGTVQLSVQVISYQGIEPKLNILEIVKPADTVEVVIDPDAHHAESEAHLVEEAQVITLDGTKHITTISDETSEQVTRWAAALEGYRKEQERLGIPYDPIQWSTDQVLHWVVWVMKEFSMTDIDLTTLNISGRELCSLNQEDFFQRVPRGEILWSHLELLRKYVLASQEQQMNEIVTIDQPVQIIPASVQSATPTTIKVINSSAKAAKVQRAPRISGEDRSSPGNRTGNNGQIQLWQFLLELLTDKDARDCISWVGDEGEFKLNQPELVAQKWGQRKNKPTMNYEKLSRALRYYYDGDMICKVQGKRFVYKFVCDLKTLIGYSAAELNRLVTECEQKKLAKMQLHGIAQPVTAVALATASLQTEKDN
# In short: as §1
# ERG = target: T4, ERG (Homo sapiens, UniProt P11308 1-479); conditions: protein: recombinant; tags: N-terminal GST; dsDNA, one strand shown
# T4 sequence: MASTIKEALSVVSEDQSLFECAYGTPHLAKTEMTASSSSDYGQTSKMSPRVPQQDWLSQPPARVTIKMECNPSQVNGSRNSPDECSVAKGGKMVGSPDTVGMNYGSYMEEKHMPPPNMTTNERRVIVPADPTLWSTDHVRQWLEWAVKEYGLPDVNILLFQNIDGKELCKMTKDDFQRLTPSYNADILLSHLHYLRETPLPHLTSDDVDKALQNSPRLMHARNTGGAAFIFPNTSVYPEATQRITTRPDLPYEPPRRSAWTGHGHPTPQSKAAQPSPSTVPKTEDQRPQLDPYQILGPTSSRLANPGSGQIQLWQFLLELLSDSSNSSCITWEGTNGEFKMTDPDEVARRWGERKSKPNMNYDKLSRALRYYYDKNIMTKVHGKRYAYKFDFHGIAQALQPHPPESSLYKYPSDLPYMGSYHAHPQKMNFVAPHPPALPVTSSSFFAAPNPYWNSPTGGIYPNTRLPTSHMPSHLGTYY
# In short: as §1
# ELF1 = ELF1 (Homo sapiens, UniProt P32519 1-619); conditions: protein: recombinant; tags: N-terminal GST; dsDNA, one strand shown
# ELF1, sequence (P32519 whole entry): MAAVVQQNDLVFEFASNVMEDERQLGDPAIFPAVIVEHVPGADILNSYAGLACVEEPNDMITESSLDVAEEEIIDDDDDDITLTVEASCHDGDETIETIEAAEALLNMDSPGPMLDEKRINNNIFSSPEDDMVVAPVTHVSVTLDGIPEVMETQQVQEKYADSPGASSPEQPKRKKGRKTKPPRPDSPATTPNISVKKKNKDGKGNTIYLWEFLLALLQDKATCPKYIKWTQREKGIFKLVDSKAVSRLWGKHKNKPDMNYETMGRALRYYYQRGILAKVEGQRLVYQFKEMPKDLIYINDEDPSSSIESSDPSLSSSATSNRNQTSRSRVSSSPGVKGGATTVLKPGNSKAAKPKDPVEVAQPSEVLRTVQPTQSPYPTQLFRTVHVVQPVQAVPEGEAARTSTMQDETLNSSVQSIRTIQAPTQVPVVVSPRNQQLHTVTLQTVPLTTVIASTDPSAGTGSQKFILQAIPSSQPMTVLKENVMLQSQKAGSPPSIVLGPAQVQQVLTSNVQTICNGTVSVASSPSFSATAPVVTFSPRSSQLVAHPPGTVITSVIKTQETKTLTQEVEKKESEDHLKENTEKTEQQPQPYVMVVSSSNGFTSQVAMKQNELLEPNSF
# In short: as §1
# EHF = target: T5, EHF (Homo sapiens, UniProt Q9NZC4 1-300); conditions: protein: recombinant; tags: N-terminal GST; dsDNA, one strand shown
# T5 sequence: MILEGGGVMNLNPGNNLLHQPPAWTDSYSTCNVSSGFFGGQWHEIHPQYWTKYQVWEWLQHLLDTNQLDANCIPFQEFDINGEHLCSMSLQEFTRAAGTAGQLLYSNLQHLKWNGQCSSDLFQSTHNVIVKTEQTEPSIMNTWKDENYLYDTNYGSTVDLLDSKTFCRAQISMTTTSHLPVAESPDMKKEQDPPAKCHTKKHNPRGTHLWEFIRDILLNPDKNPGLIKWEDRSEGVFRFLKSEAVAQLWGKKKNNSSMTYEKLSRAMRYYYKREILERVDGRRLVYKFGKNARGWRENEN
# In short: as §1
# SPI1 = SPI1 (Homo sapiens, UniProt P17947 1-270); conditions: protein: recombinant; tags: N-terminal GST; dsDNA, one strand shown
# In short: as §1
# SPIB = SPIB (Homo sapiens, UniProt Q01892 1-262); conditions: protein: recombinant; tags: N-terminal GST; dsDNA, one strand shown
# SPIB, sequence (Q01892 whole entry): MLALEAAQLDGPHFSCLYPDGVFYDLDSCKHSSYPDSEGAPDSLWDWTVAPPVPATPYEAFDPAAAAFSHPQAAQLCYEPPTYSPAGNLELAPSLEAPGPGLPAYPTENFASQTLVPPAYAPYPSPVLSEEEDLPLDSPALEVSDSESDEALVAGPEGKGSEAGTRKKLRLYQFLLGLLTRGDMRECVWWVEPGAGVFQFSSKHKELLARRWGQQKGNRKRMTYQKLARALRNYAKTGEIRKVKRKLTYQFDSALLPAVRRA
# In short: as §1
# ELK3 = target: T6, ELK3 (Homo sapiens, UniProt P41970 1-407); conditions: protein: recombinant; tags: N-terminal GST; dsDNA, one strand shown
# T6 sequence: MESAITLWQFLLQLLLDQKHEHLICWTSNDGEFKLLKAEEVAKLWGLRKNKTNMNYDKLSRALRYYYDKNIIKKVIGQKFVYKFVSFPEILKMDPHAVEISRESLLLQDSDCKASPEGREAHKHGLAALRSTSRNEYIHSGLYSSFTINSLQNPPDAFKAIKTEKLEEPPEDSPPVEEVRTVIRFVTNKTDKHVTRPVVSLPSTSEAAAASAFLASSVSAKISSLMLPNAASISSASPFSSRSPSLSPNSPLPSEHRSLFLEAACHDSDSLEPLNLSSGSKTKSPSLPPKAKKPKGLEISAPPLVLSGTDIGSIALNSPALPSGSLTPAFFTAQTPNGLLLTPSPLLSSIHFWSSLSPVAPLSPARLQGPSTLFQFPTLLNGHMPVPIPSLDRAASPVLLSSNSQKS
# In short: as §1
# FEV = target: T7, FEV (Homo sapiens, UniProt Q99581 1-238); conditions: protein: recombinant; tags: N-terminal GST; dsDNA, one strand shown
# T7 sequence: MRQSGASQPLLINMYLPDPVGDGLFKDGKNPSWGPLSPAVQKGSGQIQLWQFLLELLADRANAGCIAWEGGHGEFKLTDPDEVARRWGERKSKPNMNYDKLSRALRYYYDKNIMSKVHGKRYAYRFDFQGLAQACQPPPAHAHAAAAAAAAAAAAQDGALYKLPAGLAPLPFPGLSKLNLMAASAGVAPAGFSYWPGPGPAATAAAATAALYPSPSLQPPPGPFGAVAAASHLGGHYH
# In short: as §1
# ETV5 = ETV5 (Homo sapiens, UniProt P41161 1-510); conditions: protein: recombinant; tags: N-terminal GST; dsDNA, one strand shown
# ETV5, sequence (P41161 whole entry): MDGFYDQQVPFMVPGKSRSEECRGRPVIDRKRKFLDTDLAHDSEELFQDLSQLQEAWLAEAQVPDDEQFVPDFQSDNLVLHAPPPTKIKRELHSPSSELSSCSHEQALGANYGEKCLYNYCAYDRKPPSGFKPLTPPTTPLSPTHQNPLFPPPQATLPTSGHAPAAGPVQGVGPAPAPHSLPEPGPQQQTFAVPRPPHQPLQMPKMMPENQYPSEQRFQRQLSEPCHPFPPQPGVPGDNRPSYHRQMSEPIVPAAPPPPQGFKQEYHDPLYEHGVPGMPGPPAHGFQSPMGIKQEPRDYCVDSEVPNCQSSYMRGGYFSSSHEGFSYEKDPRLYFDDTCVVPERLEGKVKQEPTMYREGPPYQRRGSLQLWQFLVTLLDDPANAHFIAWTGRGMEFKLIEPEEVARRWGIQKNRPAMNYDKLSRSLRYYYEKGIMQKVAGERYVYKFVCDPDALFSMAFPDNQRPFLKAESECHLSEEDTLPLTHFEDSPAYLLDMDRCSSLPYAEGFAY
# In short: as §1
# HSF1 = HSF1 (Homo sapiens, UniProt Q00613 1-529); conditions: protein: recombinant; tags: N-terminal GST; chain copies: 3; dsDNA, one strand shown
# HSF1, sequence (Q00613 whole entry): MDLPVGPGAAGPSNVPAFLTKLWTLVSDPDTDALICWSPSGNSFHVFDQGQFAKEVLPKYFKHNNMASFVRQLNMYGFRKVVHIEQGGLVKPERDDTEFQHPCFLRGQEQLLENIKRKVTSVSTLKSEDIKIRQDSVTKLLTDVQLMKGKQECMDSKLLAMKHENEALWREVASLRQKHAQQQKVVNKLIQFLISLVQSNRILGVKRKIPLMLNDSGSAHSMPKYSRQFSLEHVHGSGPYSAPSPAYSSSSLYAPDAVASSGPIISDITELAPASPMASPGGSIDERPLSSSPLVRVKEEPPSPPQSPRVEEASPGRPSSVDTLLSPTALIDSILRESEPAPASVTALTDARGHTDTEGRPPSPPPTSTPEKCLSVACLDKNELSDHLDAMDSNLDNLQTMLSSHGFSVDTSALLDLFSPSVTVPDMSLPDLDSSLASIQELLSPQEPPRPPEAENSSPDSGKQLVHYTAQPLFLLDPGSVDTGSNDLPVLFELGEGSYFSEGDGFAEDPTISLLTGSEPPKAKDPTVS
# In short: as §1
# SPIC = target: T8, SPIC (Homo sapiens, UniProt Q8N5J4 1-248); conditions: protein: recombinant; tags: N-terminal GST; dsDNA, one strand shown
# T8 sequence: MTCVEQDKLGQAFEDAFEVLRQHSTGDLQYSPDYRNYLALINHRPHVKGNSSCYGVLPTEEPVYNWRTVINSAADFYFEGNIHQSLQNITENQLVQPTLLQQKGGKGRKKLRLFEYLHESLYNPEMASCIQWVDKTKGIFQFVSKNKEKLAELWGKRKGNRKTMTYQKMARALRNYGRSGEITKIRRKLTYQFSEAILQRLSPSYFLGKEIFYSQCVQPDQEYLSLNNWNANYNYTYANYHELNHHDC
# In short: as §1
# ELF4 = ELF4 (Homo sapiens, UniProt Q99607 1-663); conditions: protein: recombinant; tags: N-terminal GST; dsDNA, one strand shown
# ELF4, sequence (Q99607 whole entry): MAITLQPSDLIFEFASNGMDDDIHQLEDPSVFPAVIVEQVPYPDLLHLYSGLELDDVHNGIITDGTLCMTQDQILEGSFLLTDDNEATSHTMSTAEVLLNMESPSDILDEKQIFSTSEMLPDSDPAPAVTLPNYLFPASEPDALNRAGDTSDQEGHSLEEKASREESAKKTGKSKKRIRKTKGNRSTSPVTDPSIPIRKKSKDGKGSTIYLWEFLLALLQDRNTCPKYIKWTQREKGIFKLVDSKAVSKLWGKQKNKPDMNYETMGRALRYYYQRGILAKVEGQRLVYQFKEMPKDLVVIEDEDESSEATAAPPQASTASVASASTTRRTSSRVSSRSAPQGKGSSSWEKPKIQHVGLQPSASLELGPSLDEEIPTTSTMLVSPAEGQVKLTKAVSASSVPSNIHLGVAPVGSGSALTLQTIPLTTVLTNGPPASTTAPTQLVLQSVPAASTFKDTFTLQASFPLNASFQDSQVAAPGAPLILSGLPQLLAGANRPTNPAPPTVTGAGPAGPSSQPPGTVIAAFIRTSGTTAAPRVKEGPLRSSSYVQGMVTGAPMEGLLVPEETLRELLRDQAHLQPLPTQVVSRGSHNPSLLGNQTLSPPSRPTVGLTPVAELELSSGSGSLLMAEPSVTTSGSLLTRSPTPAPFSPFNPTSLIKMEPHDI
# In short: as §1
# ELK4 = target: T9, ELK4 (Homo sapiens, UniProt P28324-2 1-405); conditions: protein: recombinant; tags: N-terminal GST; dsDNA, one strand shown
# T9 sequence: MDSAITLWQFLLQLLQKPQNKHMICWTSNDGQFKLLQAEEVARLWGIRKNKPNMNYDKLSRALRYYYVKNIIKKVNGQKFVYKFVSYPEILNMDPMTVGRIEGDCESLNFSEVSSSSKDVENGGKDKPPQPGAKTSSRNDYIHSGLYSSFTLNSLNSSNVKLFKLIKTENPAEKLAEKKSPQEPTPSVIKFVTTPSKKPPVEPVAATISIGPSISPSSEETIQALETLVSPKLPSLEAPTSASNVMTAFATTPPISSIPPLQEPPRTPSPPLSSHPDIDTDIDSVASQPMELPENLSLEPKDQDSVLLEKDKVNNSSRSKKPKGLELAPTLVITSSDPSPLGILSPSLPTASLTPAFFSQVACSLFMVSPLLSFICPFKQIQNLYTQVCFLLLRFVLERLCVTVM
# In short: as §1
# ETV2 = target: T10, ETV2 (Homo sapiens, UniProt O00321 1-342); conditions: protein: recombinant; tags: N-terminal GST; dsDNA, one strand shown
# T10 sequence: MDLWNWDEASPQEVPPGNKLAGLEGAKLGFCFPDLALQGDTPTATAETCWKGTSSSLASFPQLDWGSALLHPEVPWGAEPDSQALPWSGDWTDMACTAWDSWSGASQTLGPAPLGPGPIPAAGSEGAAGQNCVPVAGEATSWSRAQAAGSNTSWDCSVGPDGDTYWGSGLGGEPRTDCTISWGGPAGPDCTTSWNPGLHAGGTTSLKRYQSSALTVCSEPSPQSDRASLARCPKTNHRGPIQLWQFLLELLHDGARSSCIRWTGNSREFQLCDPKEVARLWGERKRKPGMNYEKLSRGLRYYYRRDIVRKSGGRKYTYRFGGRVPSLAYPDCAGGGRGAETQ
# In short: as §1
# ELF3 = target: T11, ELF3 (Homo sapiens, UniProt P78545 1-371); conditions: protein: recombinant; tags: N-terminal GST; dsDNA, one strand shown
# T11 sequence: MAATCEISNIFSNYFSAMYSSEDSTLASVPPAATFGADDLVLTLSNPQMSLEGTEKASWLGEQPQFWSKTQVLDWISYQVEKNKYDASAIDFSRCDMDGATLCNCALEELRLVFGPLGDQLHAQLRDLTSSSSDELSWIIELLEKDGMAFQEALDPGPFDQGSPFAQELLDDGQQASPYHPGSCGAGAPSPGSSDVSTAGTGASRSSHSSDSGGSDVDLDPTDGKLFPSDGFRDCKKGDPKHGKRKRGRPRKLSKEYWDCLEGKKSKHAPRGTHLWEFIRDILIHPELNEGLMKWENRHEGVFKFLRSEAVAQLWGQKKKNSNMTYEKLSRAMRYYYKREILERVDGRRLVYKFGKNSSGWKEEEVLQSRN
# In short: as §1
# CRX = CRX (Homo sapiens, UniProt O43186 1-299); conditions: protein: recombinant; tags: N-terminal GST; dsDNA, one strand shown
# CRX, sequence (O43186 whole entry): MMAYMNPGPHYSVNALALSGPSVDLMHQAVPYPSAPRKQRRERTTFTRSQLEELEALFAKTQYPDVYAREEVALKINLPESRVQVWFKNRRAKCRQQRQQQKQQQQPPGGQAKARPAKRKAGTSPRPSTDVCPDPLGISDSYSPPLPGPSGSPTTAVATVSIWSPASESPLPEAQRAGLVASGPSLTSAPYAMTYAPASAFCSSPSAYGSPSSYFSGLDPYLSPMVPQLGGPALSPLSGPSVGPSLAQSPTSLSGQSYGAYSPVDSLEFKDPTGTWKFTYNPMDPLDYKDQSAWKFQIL
# In short: as §1
# ETV1 = ETV1 (Homo sapiens, UniProt P50549 1-477); conditions: protein: recombinant; tags: N-terminal GST; dsDNA, one strand shown
# ETV1, sequence (P50549 whole entry): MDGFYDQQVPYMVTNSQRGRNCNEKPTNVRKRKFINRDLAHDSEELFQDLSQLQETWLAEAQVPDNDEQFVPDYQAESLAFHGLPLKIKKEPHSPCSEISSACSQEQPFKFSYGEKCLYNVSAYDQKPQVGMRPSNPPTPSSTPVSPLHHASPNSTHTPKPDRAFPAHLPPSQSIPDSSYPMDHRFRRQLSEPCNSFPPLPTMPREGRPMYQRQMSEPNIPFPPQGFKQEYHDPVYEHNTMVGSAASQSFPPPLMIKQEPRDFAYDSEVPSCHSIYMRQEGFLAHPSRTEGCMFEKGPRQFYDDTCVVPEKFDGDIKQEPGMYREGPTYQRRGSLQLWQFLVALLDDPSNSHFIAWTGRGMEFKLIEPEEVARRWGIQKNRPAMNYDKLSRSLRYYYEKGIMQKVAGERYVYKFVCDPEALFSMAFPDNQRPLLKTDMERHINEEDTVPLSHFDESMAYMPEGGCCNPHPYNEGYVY
# In short: as §1
sequence,measurement,setting,value
AAACAT,binding signal,FLI1,"1.53 fold enrichment (6-mer frequency, TF over GST control)"
same,binding signal,ELK1,"1.4 fold enrichment (6-mer frequency, TF over GST control)"
same,binding signal,GABPA,"1.49 fold enrichment (6-mer frequency, TF over GST control)"
same,binding signal,ERG,"1.37 fold enrichment (6-mer frequency, TF over GST control)"
same,binding signal,ELF1,"1.5 fold enrichment (6-mer frequency, TF over GST control)"
same,binding signal,EHF,"1.43 fold enrichment (6-mer frequency, TF over GST control)"
same,binding signal,SPI1,"1.36 fold enrichment (6-mer frequency, TF over GST control)"
same,binding signal,SPIB,"1.48 fold enrichment (6-mer frequency, TF over GST control)"
same,binding signal,ELK3,"1.46 fold enrichment (6-mer frequency, TF over GST control)"
same,binding signal,FEV,"1.45 fold enrichment (6-mer frequency, TF over GST control)"
same,binding signal,ETV5,"1.57 fold enrichment (6-mer frequency, TF over GST control)"
same,binding signal,HSF1,"1.48 fold enrichment (6-mer frequency, TF over GST control)"
same,binding signal,SPIC,"1.53 fold enrichment (6-mer frequency, TF over GST control)"
same,binding signal,ELF4,"1.53 fold enrichment (6-mer frequency, TF over GST control)"
same,binding signal,ELK4,"1.49 fold enrichment (6-mer frequency, TF over GST control)"
same,binding signal,ETV2,"1.53 fold enrichment (6-mer frequency, TF over GST control)"
same,binding signal,ELF3,"1.53 fold enrichment (6-mer frequency, TF over GST control)"
same,binding signal,CRX,"1.32 fold enrichment (6-mer frequency, TF over GST control)"
same,binding signal,ETV1,"1.43 fold enrichment (6-mer frequency, TF over GST control)"
